{"source": "PubChem BioAssay AID504608", "about": "(National Center for Advancing Translational Sciences (NCATS), 2011)", "note": "Where “and” joins values, the source holds several entries; their conditions need not be identical. Equal values may be shown once. Calls of active or inactive are those of the source. Calls come from the whole dose curve; as a rule, active = well fitted inhibition curve with a large enough effect; inconclusive = small, poorly fitted or top-dose-only effect; inactive = flat fitted curve, though single readings scatter.", "data": [{"experiment": "Quantitative high throughput screen for delayed death inhibitors of the malarial parasite plastid, 48 hour incubation.", "settings": "P. falciparum in erythrocytes, luciferase growth", "excerpt": "NIH Molecular Libraries Probe Production Network [MLPCN] NIH Chemical Genomics Center [NCGC] MLPCN Grant: R21 NS059500 Assay Provider: David Fidock and Eric Ekland, Columbia University The goal of this screen is to discover new antimalarial compounds that act by inhibiting the development of the apicoplast in the malarial parasite Plasmodium falciparum. The biochemical processes that make this organelle essential for erythrocytic stage parasites are not well understood. However, antibiotics, such as azithromycin and tetracycline, which target the apicoplast translational machinery, have a potent antimalarial effect. […] We have developed a cell-based assay that measures parasite growth based on the expression of an integrated copy of a firefly luciferase reporter. To detect small molecules that cause this 'delayed death' phenotype, erythrocytes infected with the luciferase-expressing parasites were incubated with compounds for either one or two generations, corresponding to 48 and 96 hours, respectively. Compounds that inhibit parasite growth in the second generation, but not the first, should be enriched in antimalarials that target the apicoplast. Growth inhibition is detected by a decrease in luciferase activity\nFour microliters of culture medium (RPMI 1640 with 0.5% w/v Albumax (GIBCO), 24 mM sodium bicarbonate and 10 ug/mL gentamycin) were dispensed by a Multi-drop Combi into white solid 1536-well plates (Grenier) and 23 nL compound was added by a pin tool. Four microliters of infected erythrocytes (2% hematocrit, 0.1% parasitemia final concentration) in culture medium were dispensed and the plates incubated for 48 hours at 37 C in 5% CO2. Two microliters of luciferase detection reagent was added and luminescence was detected by a ViewLux (PerkinElmer) reader", "values": [{"smiles": "C[C@@H]1CN([C@@H](C)CO)C(=O)c2cc(NC(=O)Nc3ccccc3)ccc2O[C@@H](C)C/C=C\\CO[C@H]1CN(C)S(=O)(=O)c1ccc(F)cc1", "Potency": "356 nM (active)"}, {"smiles": "C[C@@H]1CCCCO[C@@H](CN(C)Cc2ccc(F)cc2)[C@H](C)CN([C@@H](C)CO)C(=O)c2cc(NC(=O)Nc3ccccc3)ccc2O1", "Potency": "4000 nM (active)"}, {"smiles": "C[C@@H]1CN(C)C(=O)c2cc(NC(=O)Nc3ccccc3)ccc2O[C@@H](C)CCCCO[C@@H]1CN(C)S(=O)(=O)c1ccc(F)cc1", "Potency": "1260 nM (active)"}, {"smiles": "C[C@@H]1CN([C@@H](C)CO)C(=O)c2cc(NC(=O)Nc3ccccc3)ccc2O[C@@H](C)CCCCO[C@H]1CN(C)C(=O)OC(C)(C)C", "Potency": "565 nM (active)"}, {"smiles": "COCCOCOC[C@H](C)N1C[C@@H](C)[C@H](CN(C)S(=O)(=O)c2ccc(F)cc2)OCCCC[C@H](C)Oc2ccc(NC(=O)Nc3ccccc3)cc2C1=O", "Potency": "11.3 nM (active)"}, {"smiles": "C[C@@H]1CN([C@@H](C)CO[Si](C)(C)C(C)(C)C)C(=O)c2cc(NC(=O)Nc3ccccc3)ccc2O[C@@H](C)CCCCO[C@H]1CN(C)S(=O)(=O)c1ccc(F)cc1", "Potency": "1.1 nM (active)"}, {"smiles": "Cc1noc(C)c1NC(=O)Nc1ccc2c(c1)C(=O)N(C(C)C)C[C@@H](C)[C@H](CN(C)S(=O)(=O)c1ccc(F)cc1)OCCCC[C@H](C)O2", "Potency": "63.4 nM (active) and 1.59 µM (active)"}, {"smiles": "C=CCOC(=O)N(C)C[C@@H]1OCCCC[C@H](C)Oc2ccc(NC(=O)Nc3ccccc3)cc2C(=O)N([C@H](C)COC(=O)c2ccccc2)C[C@H]1C", "Potency": "504 nM (active)"}, {"smiles": "C[C@@H]1CN([C@@H](C)COC(=O)c2ccccc2)C(=O)c2cc(NC(=O)Nc3ccccc3)ccc2O[C@@H](C)CCCCO[C@H]1CN(C)S(=O)(=O)c1ccc(F)cc1", "Potency": "63.4 nM (active)"}, {"smiles": "C=CCOC(=O)N(C)C[C@H]1OCCCC[C@H](C)Oc2ccc(NC(=O)Nc3ccccc3)cc2C(=O)N([C@@H](C)CO[Si](C)(C)C(C)(C)C)C[C@H]1C", "Potency": "283 nM (active)"}, {"smiles": "C[C@@H]1CCCCO[C@H](CN(C)C(=O)Nc2ccc(F)cc2)[C@H](C)CN([C@@H](C)CO)C(=O)c2cc(NS(=O)(=O)c3ccccc3)ccc2O1", "Potency": "356 nM (active)"}, {"smiles": "C[C@@H]1CN(CCO)C(=O)c2cc(NC(=O)Nc3ccccc3)ccc2O[C@@H](C)CCCCO[C@H]1CN(C)S(=O)(=O)c1ccc(F)cc1", "Potency": "179 nM (active)"}, {"smiles": "COc1ccc(COC[C@H](C)N2C[C@@H](C)[C@H](CN(C)Cc3ccc(OC)cc3)OCCCC[C@H](C)Oc3ccc(NC(=O)Nc4ccccc4)cc3C2=O)cc1", "Potency": "565 nM (active)"}, {"smiles": "C[C@@H]1CN([C@@H](C)CO)C(=O)c2cc(NC(=O)Nc3ccccc3)ccc2O[C@@H](C)CCCCO[C@H]1CN(C)S(=O)(=O)c1cccc(F)c1", "Potency": "10 nM (active)"}, {"smiles": "C[C@@H]1CN([C@H](C)CO[Si](C)(C)C(C)(C)C)C(=O)c2cc(NC(=O)Nc3ccccc3)ccc2O[C@@H](C)CCCCO[C@H]1CN(C)S(=O)(=O)c1ccc(F)cc1", "Potency": "225 nM (active)"}, {"smiles": "Cc1noc(C)c1NC(=O)Nc1ccc2c(c1)C(=O)N([C@@H](C)CO)C[C@@H](C)[C@H](CN(C)S(=O)(=O)c1ccc(F)cc1)OCCCC[C@H](C)O2", "Potency": "126 nM (active)"}, {"smiles": "C[C@@H]1CN([C@@H](C)CO)C(=O)c2cc(NC(=O)Nc3ccccc3)ccc2O[C@@H](C)CCCCO[C@H]1CN(C)S(=O)(=O)c1cccnc1", "Potency": "2830 nM (active)"}, {"smiles": "C[C@@H]1CN([C@@H](C)COC(=O)c2ccccc2)C(=O)c2cc(NC(=O)Nc3ccccc3)ccc2O[C@@H](C)CCCCO[C@H]1CN(C)C(=O)OC(C)(C)C", "Potency": "400 nM (active)"}, {"smiles": "C[C@@H]1CN(CCO[Si](C)(C)C(C)(C)C)C(=O)c2cc(NC(=O)Nc3ccccc3)ccc2O[C@@H](C)CCCCO[C@H]1CN(C)S(=O)(=O)c1ccc(F)cc1", "Potency": "56.5 nM (active)"}, {"smiles": "C[C@@H]1CN([C@@H](C)CO)C(=O)c2cc(NC(=O)Nc3ccccc3)ccc2O[C@@H](C)C/C=C/CO[C@H]1CN(C)S(=O)(=O)c1ccc(F)cc1", "Potency": "142 nM (active)"}, {"smiles": "C=CCOC(=O)N(C)C[C@@H]1OCCCC[C@H](C)Oc2ccc(NC(=O)Nc3ccccc3)cc2C(=O)N([C@@H](C)CO)C[C@H]1C", "Potency": "356 nM (active)"}, {"smiles": "COCOC[C@H](C)N1C[C@@H](C)[C@H](CN(C)S(=O)(=O)c2ccc(F)cc2)OCCCC[C@H](C)Oc2ccc(NC(=O)Nc3ccccc3)cc2C1=O", "Potency": "10 nM (active)"}, {"smiles": "C[C@@H]1CN([C@@H](C)CN=[N+]=[N-])C(=O)c2cc(NC(=O)Nc3ccccc3)ccc2O[C@@H](C)CCCCO[C@H]1CN(C)S(=O)(=O)c1ccc(F)cc1", "Potency": "3.6 nM (active)"}, {"smiles": "C[C@@H]1CN([C@@H](C)COC(=O)C(C)(C)C)C(=O)c2cc(NC(=O)Nc3ccccc3)ccc2O[C@@H](C)CCCCO[C@H]1CN(C)S(=O)(=O)c1ccc(F)cc1", "Potency": "11.3 nM (active)"}, {"smiles": "C[C@@H]1CN([C@@H](C)COC(C)(C)C)C(=O)c2cc(NC(=O)Nc3ccccc3)ccc2O[C@@H](C)CCCCO[C@H]1CN(C)S(=O)(=O)c1ccc(F)cc1", "Potency": "1.3 nM (active)"}, {"smiles": "C[C@@H]1CN([C@@H](C)CO)C(=O)c2cc(N)ccc2O[C@@H](C)CCCCO[C@H]1CN(C)S(=O)(=O)c1ccc(F)cc1", "Potency": "159 nM (active)"}, {"smiles": "C[C@@H]1CN([C@@H](C)CO)C(=O)c2cc(Nc3nc4ccccc4o3)ccc2O[C@@H](C)CCCCO[C@H]1CN(C)S(=O)(=O)c1ccc(F)cc1", "Potency": "1590 nM (active)"}, {"smiles": "CC(C)N1C[C@@H](C)[C@H](CN(C)S(=O)(=O)c2ccc(F)cc2)OCCCC[C@H](C)Oc2ccc(NC(=O)Nc3ccccc3)cc2C1=O", "Potency": "17.9 nM (active)"}, {"smiles": "C[C@@H]1CN([C@@H](C)CO)C(=O)c2cc(NC(=O)Nc3ccccc3)ccc2O[C@@H](C)CCCCO[C@H]1CN(C)S(=O)(=O)c1ccc(C(F)(F)F)cc1", "Potency": "896 nM (active)"}, {"smiles": "C[C@@H]1CN([C@@H](C)CO)C(=O)c2cc(NC(=O)Nc3ccccc3)ccc2O[C@@H](C)CCCCO[C@H]1CN(C)Cc1ccc(C(F)(F)F)cc1", "Potency": "1000 nM (active)"}, {"smiles": "CC(C)NC(=O)Nc1ccc2c(c1)C(=O)N([C@@H](C)CO)C[C@@H](C)[C@H](CN(C)S(=O)(=O)c1ccc(F)cc1)OCCCC[C@H](C)O2", "Potency": "634 nM (active)"}, {"smiles": "COc1ccc(COCCN2C[C@@H](C)[C@H](CN(C)S(=O)(=O)c3ccc(F)cc3)OCCCC[C@H](C)Oc3ccc(NC(=O)Nc4ccccc4)cc3C2=O)cc1", "Potency": "100 nM (active)"}, {"smiles": "C[C@@H]1CN([C@@H](C)CO)C(=O)c2cc(NC(=O)Nc3ccccc3)ccc2O[C@@H](C)CCCCO[C@H]1CN(C)S(=O)(=O)c1ccccc1F", "Potency": "634 nM (active)"}]}]}
